# SW480 rerep – inducers of DNA re-replication in SW480 colon cancer cells | SW480 DNA re-replication, Hoechst DNA content imaging, 48 h | Potency, µM (top dose mostly 46.1 µM), inactives show at the top dose re-replication activation, usual class: activators | 1.8% of 340,000 active | AID 624297; note: % of control where 0% means no effect; nearly all actives have a fitted effect of over 55% in size
#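 Compounds, transferred as 23 nL by pin tool, were incubated with cells for 48 hr; DNA content per nucleus was then quantified by Hoechst staining and fluorescence plate imaging.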
# RORgamma inh – ROR gamma (mouse) transcription inhibition; P51450; Drosophila S2 Gal4-RORgamma UAS-luciferase reporter, 20 h; Potency, µM (series often up to 53.6 µM), inactives show top-dose activity change, negative = inhibition, hits mostly inhibitors; 5.4% of 310,000 active; AID 2551; note: % is set by controls: 0 for no effect and ±100 for the full control effect; nearly all actives have a fitted effect of over 60% in size
# Target sequence (P51450 whole entry, looked up, the tested form may be a part): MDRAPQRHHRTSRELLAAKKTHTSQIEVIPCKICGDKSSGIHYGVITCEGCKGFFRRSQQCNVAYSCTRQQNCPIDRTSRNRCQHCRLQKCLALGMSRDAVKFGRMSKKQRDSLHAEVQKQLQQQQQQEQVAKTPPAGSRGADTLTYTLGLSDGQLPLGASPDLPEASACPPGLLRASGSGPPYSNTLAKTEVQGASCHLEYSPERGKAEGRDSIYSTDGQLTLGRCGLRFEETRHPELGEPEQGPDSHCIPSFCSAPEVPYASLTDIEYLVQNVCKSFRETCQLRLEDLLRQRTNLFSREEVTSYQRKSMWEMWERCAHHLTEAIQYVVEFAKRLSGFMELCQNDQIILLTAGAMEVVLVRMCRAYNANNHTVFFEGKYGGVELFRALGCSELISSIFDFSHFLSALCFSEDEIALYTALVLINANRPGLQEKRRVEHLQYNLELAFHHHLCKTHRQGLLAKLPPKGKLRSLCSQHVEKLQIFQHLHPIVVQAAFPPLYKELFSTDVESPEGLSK
#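 ROR gamma transcriptional activity was tracked as Gal4-UAS luciferase output in stably transfected Drosophila Schneider cells, with compound added 1 hr before 700 uM copper sulfate induction and a 20 hr ambient-temperature incubation.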
# KB-V1 MDR tox – KB-V1 MDR subline cytotoxicity | KB-V1 MDR cells viability, CellTiter-Glo, 72 h | Potency, µM (doses to about 46.1 µM), most hits filed as cytotoxic | 3.4% of 400,000 active; note: % is set by controls: 0 for no effect and ±100 for the full control effect; nearly all actives have a fitted effect of over 60% in size
#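 Luminescent ATP read-out (CellTiter-Glo, 10 min) measures survival of drug-selected KB-V1 MDR cells after 72 h, 37 degrees C compound exposure. Medium: phenol-red-free DMEM, 10% FBS. Values from fitted concentration-response curves.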
# KB-3-1 tox – kills parental KB-3-1 adenocarcinoma cells. KB-3-1 viability, CellTiter-Glo ATP luminescence, 72 h. Potency, µM (top dose mostly 46.1 µM), usual class: cytotoxic. 1.4% of 400,000 active. AID 1347075; note: % is set by controls: 0 for no effect and ±100 for the full control effect; nearly all actives have a fitted effect of over 60% in size
#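 Using CellTiter-Glo luminescence, growth of non-resistant KB-3-1 adenocarcinoma cells is assessed 72 h after pin-tool compound addition at 37 °C. Normalized responses across the concentration series yield fitted curves.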
# Gal4-VP16 FLuc – Gal4-VP16 reporter inhibition counter-screen; Drosophila S2 Gal4-VP16 UAS-luciferase, luminescence, 20 h; AID 2546; 3.5% of 310,000 active; Potency, µM (top dose mostly 53.6 µM), inactives show top-dose activity, negative = inhibition, actives largely listed as inhibitors;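 note: Gal4-VP16 expression switched on by copper sulfate through the metallothionein promoter; % is set by controls: 0 for no effect and ±100 for the full control effect; nearly all actives have a fitted effect of over 50% in size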
# MCF10A rerep – induces DNA re-replication in MCF 10a normal breast cells. MCF 10A DNA re-replication, Hoechst nuclear intensity, 48 h. Potency, µM (doses to about 46.1 µM), without a hit: top-dose activity, positive = re-replication, usual class: activators. 2.9% of 350,000 active; note: % of control where 0% means no effect; nearly all actives have a fitted effect of over 50% in size
# An asterisk follows results filed as active; i = inactive; ? = inconclusive; . = no result given; [ ] = remark or other dose. Shown are actives, neighbours in structure and some others; about 10% of the full set was active somewhere. Calls come from the whole dose curve; as a rule, active = well fitted curve in the direction sought with a large enough effect; inconclusive = small, poorly fitted or top-dose-only effect, or another doubt; inactive = no such curve, though single readings can be large; an effect the other way counts as inactive or inconclusive. Potency is the fitted concentration of half-maximal effect.
SMILES,SW480 rerep,RORgamma inh,KB-V1 MDR tox,KB-3-1 tox,Gal4-VP16 FLuc,MCF10A rerep
O=S(=O)(Nc1ccc(-c2nc3cccnc3s2)cc1)c1cccs1,4.9%,-8.3%,i,i,11.6%,6.51µM*
CC1(C)Cc2c(C#N)c(NCCc3ccccc3)nc(-c3ccco3)c2CO1,6.51µM*,1.4%,?,?,1.0%,14.6µM*
COc1ccc(NS(=O)(=O)c2ccc3c(c2)CCCN3C(=O)C2CCC2)cc1OC,.,.,?,2.59µM*,.,.
Cc1ccccc1OCC(=O)Nc1ccc(Cc2ccncc2)cc1,0.6%,?,i,i,10µM*,12.8%
S=c1[nH]c(-c2ccc(Cl)cc2)cs1,0.7%,7.08µM*,i,i,-0.5%,16.2%
COc1ccc(CCNC(=O)c2ccc3c(c2)nc2n3CCOC2)cc1OC,.,.,i,i,.,.
COc1ccc(C)c2sc(N(CCCN(C)C)C(=O)CS(=O)(=O)c3ccc(F)cc3)nc12,-20.1%,.,i,i,.,3.66µM*
O=[N+]([O-])c1ccc(/C=C/C2=NN(c3ccccc3)C(c3ccco3)C2)cc1 (stereo not given),-0.4%,?,i,i,20µM*,?
Cc1noc(C)c1C(=O)N1CCC2(CC1)CCN(c1ccccn1)CC2,.,-27.9%,.,.,2.3%,.
CCOc1ccc2[nH]c(=O)c(CN(Cc3cccs3)Cc3nnnn3C(C)(C)CC)cc2c1,17.9%,32.3%,18.4µM*,i,-0.8%,-1.7%
CCOc1ccc(C(=O)/C=C/c2ccc(OC)c(OC)c2)cc1,?,7.7%,?,i,0.3%[10 µM],?
Cc1cccc(OCC(=O)Nc2ccncc2)c1,-0.2%,.,i,i,.,0.0%
CN(c1ccccc1)S(=O)(=O)c1ccc(C(=O)Nc2nnc(-c3ccc(F)cc3)o2)cc1,-5.6%,1µM*,?,?,1.58µM*,?
CC(C)(C)c1ccc(C(=O)NNC(=S)NCC2CCCO2)cc1 (stereo not given),-1.9%,3.98µM*,i,i,?,10.4%
O=C(O)c1cc(O)c2c(c1)[C@H]([C@H]1c3cc(C(=O)O)cc(O)c3C(=O)c3c(O[C@@H]4OC(CO)C(O)C(O)C4O)cccc31)c1cccc(O[C@@H]3OC(CO)C(O)C(O)C3O)c1C2=O (stereo not given in full),-2.6%,-35.8%,.,.,-19.3%,-6.9%
COc1ccc(C2CC(c3ccc(Cl)cc3Cl)Nc3nc(N)nn32)cc1 (stereo not given),6.2%,5.62µM*,i,i,4.47µM*,-0.7%
CC(C)Oc1cccc(NC(=O)C2CCN(S(=O)(=O)Cc3ccccc3)CC2)c1,.,.,i,i,.,.
CNCc1ccccc1Sc1ccc(OC)cc1,1.8%,-7.6%,i,i,-1.2%,?
CCOc1ccc(C(=O)Nc2ccccc2C(=O)O)cc1,6.4%,6.31µM*,i,i,?,16.5%
CCCOC(=O)C[N+](C)(C)CCOC1CC2CCC1(C)C2(C)C (stereo not given),-0.9%,5.1%,i,i,-30.7%,-22.5%
O=C(Cn1cnc2ccccc21)Nc1ccc(SC(F)F)cc1,0.7%,3.98µM*,?,i,7.94µM*,11.2%
CC(C)NC(=O)C1=CC(c2ccc3c(c2)OCO3)=NS(=O)(=O)N1C,.,.,i,i,.,.
CCC1(C)Cc2nc3[nH]c(=S)n(-c4ccccc4)c(=O)c3cc2CO1 (stereo not given),?,2.82µM*,i,i,?,-1.8%
O=S(=O)(NC1CCCc2ccccc21)c1cnc[nH]1 (stereo not given),-8.6%,12.6µM*,i,i,?,?
COc1ccc(O)c(/C=N/NC(=S)NCCc2ccccc2)c1,26.1%,3.16µM*,?,?,7.08µM*,?
SMILES,SW480 rerep,RORgamma inh,KB-V1 MDR tox,KB-3-1 tox,Gal4-VP16 FLuc,MCF10A rerep
Cc1cc(C)nc(-n2nc(C)cc2NC(=O)CN2CCCC2)n1,-131.9%,11.2µM*,i,i,-13.3%,4.9%
CCOC(=O)Cc1ccc(NC(=O)c2ccccc2Br)cc1,-8.9%,-5.4%,i,i,-9.2%,-3.0%
Cc1ccc([N+](=O)[O-])c2cccnc12,-13.9%,-13.9%,i,i,2.8%,0.5%
COc1ccc(-c2cc3nc4n(c(=O)c3s2)CCC4)cc1,-5.8%,?,i,i,1.58µM*,-6.5%
CNC(=S)N/N=C/c1cn(CCOc2ccccc2OC)c2ccccc12,0.9%,0.891µM*,?,i,1µM*,6.8%
Cc1ccc2nc(-c3ccc4c(c3)NC(=O)CO4)cn2c1,14.7%,?,?,i,?,7.7%
COc1ccc(N2CC(C(=O)N/N=C/c3c[nH]c4ccccc34)CC2=O)cc1 (stereo not given),1.3%,-2.1%,i,i,7.1%,0.0%
Cc1nc2nc(SCC(=O)NCCc3ccc(Cl)cc3)nn2c(C)c1Cc1ccccc1,.,.,?,i,.,.
COC(=O)Cc1c[nH]c2cccc(OCC(O)CN(Cc3ccc([N+](=O)[O-])cc3)C(C)(C)C)c12 (stereo not given),8.0%,9.8%,5.8µM*,i,1.6%,8.4%
Cc1ccc(S(=O)(=O)N2[C@@H](c3ccc(Cl)cc3)C(C(=O)OC(C)(C)C)=CC[C@H]2c2ccc(Cl)c(Cl)c2)cc1,.,.,i,i,.,.
O=C(Nc1ncnc2c1ncn2[C@@H]1O[C@@H]2COP(=O)(O)O[C@H]2[C@H]1O)c1ccccc1,.,-10.2%,.,.,-4.5%,.
O=C1c2ccccc2NC(c2cc(Br)c3c(c2)OCO3)N1Cc1ccco1 (stereo not given),.,.,i,i,.,.
Cc1ccccc1S(=O)(=O)N1C[C@H]2[C@H]3C(=O)N(c4ccccc4)C(=O)[C@H]3CC(=O)[C@H]2[C@@H]1c1ccc(Cl)cc1,.,.,i,i,.,.
O=C(/C=C/c1ccc2c(c1)OCO2)Nc1cccc([S+](=O)([O-])Nc2ccccc2F)c1,.,.,i,i,.,.
COc1ccc(-c2cc(C(=O)Nc3cccc(S(=O)(=O)NCc4ccco4)c3)c3ccccc3n2)cc1OC,?,6.1%,?,i,2.7%,11.6µM*

# Screening results: PubChem, National Center for Advancing Translational Sciences (NCATS)
